Potency data for 40 compounds are collected here from PubChem BioAssay (NCATS).

Records with an inconclusive call do not appear. A call without a number means that no potency is given here. Calls of active or inactive are those of the source. Calls come from the whole dose curve; as a rule, active = well fitted inhibition curve with a large enough effect; inconclusive = small, poorly fitted or top-dose-only effect; inactive = flat fitted curve, though single readings scatter.

Calcium and integrin-binding protein 1 (Homo sapiens), sequence (Q99828 whole entry, looked up): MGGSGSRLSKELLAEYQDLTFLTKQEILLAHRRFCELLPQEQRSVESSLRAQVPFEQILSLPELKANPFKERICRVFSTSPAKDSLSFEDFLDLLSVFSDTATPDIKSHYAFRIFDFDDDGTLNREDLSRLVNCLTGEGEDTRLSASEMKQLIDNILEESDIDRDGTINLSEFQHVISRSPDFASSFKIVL

For the test, the target named is Calcium and integrin-binding protein 1 (Homo sapiens) (UniProt Q99828). Put plainly: Primary qHTS for Identification of Calcium Integrin Binding Protein 1 (CIB1) Competitor (AID 1508620).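 Note: GST tagged CIB1 binding a fluorescein labelled alphaIIb integrin peptide tracer; top concentration of the series differs between compounds.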 Conditions: CIB1-GST / FITC-alphaIIb peptide fluorescence polarization; series mostly up to 114 µM. An outline of the steps:
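Fluorescence polarization competition: CIB1-GST (1 uM final) preincubated with compound 15 min at room temperature, then FITC-labeled alphaIIb peptide (100 nM final) added for another 15 min. Polarization read at Ex 480/Em 540.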
A general note: In qHTS, concentration-response curves come from the screen itself.
For `CC(=O)c1ccccc1-c1ncc(C)c(NCC2CCN(c3cccnc3)CC2)n1`, the Potency result is “inactive”. Then `CC(=O)N1CCc2cc(S(=O)(=O)N3CCN(S(=O)(=O)c4c(F)cccc4F)CC3)ccc21`, with “inactive”; and `O=C(Nc1ccc2c(c1)CCC2)Nc1nnc(-c2ccncc2)s1`, with “inactive”; and `COc1cccc(-c2ccc3ncnc(NCc4cccc(F)c4)c3c2)c1`, with “inactive”. `Cn1cc(P(=O)(c2ccccc2)c2ccccc2)c2ccccc21`: the Potency entry was “inactive”.

With `COc1ccc(C2Nc3ccc(Cl)cc3C(=O)N2Cc2ccccc2)cc1COc1ccc(NC(C)=O)cc1` (stereo not given), the Potency result was “inactive”.

For `O=S(=O)(Nc1cccc2cccnc12)c1ccc2ccccc2c1`, the Potency entry is “inactive”.

Turning to `Cc1ccc(OCCn2c(CCNC(=O)Cc3ccccc3F)nc3ccccc32)cc1`, the Potency entry was “inactive”. Then `CCCCN1C(=O)c2ccccc2NC1c1ccc(OC)c(COc2ccc(NC(C)=O)cc2)c1` (stereo not given), with “inactive”; and `O=C(O)c1cccc(-c2noc(-c3ccccc3C(F)(F)F)n2)c1`, with “inactive”; and `O=S(=O)(c1cccc(Cl)c1)N1CCN(S(=O)(=O)c2ccc3c(c2)OCCO3)CC1`, with “inactive”. In the case of `O=C(O)c1ccc2c(c1)C(=O)N(CCc1ccc(O)cc1)C2=O`, the Potency result is “inactive”. Regarding `COc1cccc(CNc2ccc(S(=O)(=O)Nc3ccc(-c4ccccc4)cc3)cc2)c1O`, the Potency entry was “inactive”. As to `O=C(CN1C(=O)N/C(=C\c2cccn2-c2cccc(C(=O)O)c2)C1=O)Nc1cccc(F)c1`, the Potency entry was “inactive”. As for `Cc1nnc(-c2cnn(C)c2)n1CCCn1ccnc1`, the Potency entry is “inactive”. Take `COc1ccccc1/C=C/C(=O)NCCc1nc2ccccc2n1CCOc1ccc(C)cc1`: the Potency result was “inactive”.

In the case of `Cc1ccnc(NC(=S)N2CCc3cccc(C(F)(F)F)c3C2)c1`, the Potency entry was “inactive”. As to `COC(=O)c1ccc2nc(NC3=NC(c4[nH]ncc4Cl)C4=C(CCCC4=O)N3)oc2c1` (stereo not given), the Potency entry was “inactive”. Consider `Fc1ccc(Nc2nc(-c3ccnc(C(F)(F)F)c3)nc3ccccc23)cc1F`, for which the Potency result was “inactive”. Regarding `O=C(NCc1nnc(-c2cc3ccccc3[nH]2)o1)c1ccccc1`, the Potency entry is “inactive”.

For the compound `COc1ccccc1C1=Nn2c(nnc2-c2ccccc2O)SC1`, the Potency result was “inactive”. For `Cc1ccc(OCCn2c(CCNC(=O)c3cccc(N)c3)nc3ccccc32)cc1`, the Potency entry is “inactive”. As to `c1cncc(CNc2ncnc3ccc(-c4ccc5c(c4)OCCO5)cc23)c1`, the Potency result was “inactive”. Turning to `N#Cc1c(-c2ccc(OCCOCCOCCNC(=O)CCCC[C@@H]3SC[C@@H]4NC(=O)N[C@@H]43)cc2)no[n+]1[O-]`, the Potency result is “inactive”. For `CC(C)(C)C(=O)N1CCN(c2cccc(Nc3nn4c(=O)c5ccccc5nc4s3)c2)CC1`, the Potency result was “inactive”. Then `O=C(Nc1nnc(COc2ccc(Cl)cc2)s1)c1cccs1`, with “inactive”; and `COc1ccc(C2Nc3cccc(OC)c3C(=O)N2Cc2ccco2)cc1COc1c(C)cc(NC(C)=O)cc1C` (stereo not given), with “inactive”; and `CCCCNC(=S)NCCCN(Cc1ccc(Cl)c(Cl)c1)c1ccc(Br)cn1`, with “inactive”.

As for `COc1ccc(C2=Nn3c(nnc3-c3ccccc3OC)SC2)cc1OC`, the Potency result is “inactive”. With `N#Cc1nc(Nc2cc(Cl)cc(Cl)c2)nc(NC2CCCC2)n1`, the Potency entry was “inactive”. Take `Cc1cc(-c2ccccc2)n2ncc(C(=O)Nc3ccccc3Sc3ccccc3)c2n1`: the Potency entry was “inactive”. The entry for `COc1nccc(-c2nc(Nc3ccc(F)c(F)c3)c3ccccc3n2)c1Cl` is “inactive”; for `c1coc(CNc2nc(-c3cccs3)nc3ccccc23)c1` it is “inactive”; for `CC(=O)Nc1sc2c(c1-c1cccc3c1sc1ccccc13)CCNC2` it is “inactive”. Regarding `CC(C)(NC(=O)Nc1ccccc1Cl)C(=O)N1CCC(C(=O)O)CC1`, the Potency entry was “inactive”.

With `Cc1cc(C)nc(/N=C(\NC#N)N2CCN(c3cccc(C(F)(F)F)c3)CC2)c1`, the Potency result is “inactive”. As for `COc1ccc(-c2nnc3n2N=C(c2c(OC)cccc2OC)CS3)c(OC)c1`, the Potency entry is “inactive”. `CC(C)(C)OC(=O)NCCOCCOCCOc1cccc(-n2ncc3c2CCCC3NC(=O)c2ccccn2)c1` (stereo not given): the Potency result was “inactive”. Consider `c1c[nH]c(C2CCN(c3ncc(-c4ccc5c(c4)OCCCO5)s3)CC2)n1`, for which the Potency result is “inactive”.

Consider `C[C@@H](N)C(=O)Nc1cccc(-c2nn3c(=O)cc(N4CCNCC4)nc3s2)c1`, for which the Potency result is “inactive”.
